The source of these data is the supplement of paper PMC10811239.

This test concerns LEGO organoid PT (PTEN-/-; TP53-/-). Briefly: bioluminescence (viable cell) signal fold change after vs before treatment, normalised to DMSO (ratio); higher = more tumour cell growth / less inhibition. To be noted: 10 µM; treatment time 6 days. The procedure:
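Luc2-labelled iPSC-derived glioblastoma-like organoids (LEGOs, genotypes PT = PTEN-/-;TP53-/-, PTCC = plus CDKN2A/B-/-, PTN = plus NF1-/-) were treated with 10 uM drug for 6 days (applied every other day) at 37 C. Bioluminescence imaging was done before treatment and 2 days after the last dose. BLI signals were normalised to the DMSO control on the same day and then to the pre-treatment signal (N=3).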
Consider `Cl.Cn1c(CCCC(=O)O)nc2cc(N(CCCl)CCCl)ccc21` [Bendamustine hydrochloride], for which the bioluminescence is 0.772.

Turning to `CCC1(c2ccc(N)cc2)CCC(=O)NC1=O` (configuration not stated) [Aminoglutethimide], the bioluminescence is 0.724.

As to `CCN(C)C(=O)Oc1cccc([C@H](C)N(C)C)c1` [Rivastigmine], the bioluminescence stood at 1.31.

With `CC[C@@H](C(N)=O)N1CCCC1=O` [Levetiracetam], the bioluminescence was 0.803.

With `COc1ccc(C(CN(C)C)C2(O)CCCCC2)cc1.Cl` (configuration not stated) [Venlafaxine hydrochloride], the bioluminescence was 0.615.

In the case of `NCC(CC(=O)O)c1ccc(Cl)cc1` (configuration not stated) [Baclofen], the bioluminescence worked out at 0.694.

Take `CC(C)c1cccc(C(C)C)c1O` [Propofol]: the bioluminescence was 1.34.

As for `Cc1n[nH]cc1-c1cc2[nH]c([C@@H]3CC4CCN3CC4)nc(=O)c2s1` [Simurosertib], the bioluminescence was determined as 1.6.

For the compound `CC(C)C[C@H]1C(=O)N2CCC[C@H]2[C@]2(O)O[C@](NC(=O)[C@@H]3C[C@@H]4c5cccc6[nH]cc(c56)C[C@H]4N(C)C3)(C(C)C)C(=O)N12.CC(C)[C@@]1(NC(=O)[C@@H]2C[C@@H]3c4cccc5[nH]cc(c45)C[C@H]3N(C)C2)O[C@@]2(O)[C@@H]3CCCN3C(=O)[C@H](Cc3ccccc3)N2C1=O.CC(C)[C@H]1C(=O)N2CCC[C@H]2[C@]2(O)O[C@](NC(=O)[C@@H]3C[C@@H]4c5cccc6[nH]cc(c56)C[C@H]4N(C)C3)(C(C)C)C(=O)N12.CCC(C)[C@H]1C(=O)N2CCC[C@H]2[C@]2(O)O[C@](NC(=O)[C@@H]3C[C@@H]4c5cccc6[nH]cc(c56)C[C@H]4N(C)C3)(C(C)C)C(=O)N12.CS(=O)(=O)O` [Dihydroergotoxine mesylate], the bioluminescence came out at 0.998.

In the case of `CCN(C)C(=O)Oc1cccc([C@H](C)N(C)C)c1.O=C(O)[C@H](O)[C@@H](O)C(=O)O` [Rivastigmine tartrate], the bioluminescence is 2.08.

As for `CCOC(=O)c1cncn1[C@H](C)c1ccccc1` [Etomidate], the bioluminescence was 1.09.

Turning to `NCC1(CC(=O)O)CCCCC1` [Gabapentin], the bioluminescence amounted to 1.08.

For the compound `Cc1cccc([C@H](C)c2cnc[nH]2)c1C.Cl` [Dexmedetomidine HCl], the bioluminescence worked out at 0.872.

Turning to `COc1cc2c(cc1OC)[C@@H]1CC(=O)[C@@H](CC(C)C)CN1CC2.COc1cc2c(cc1OC)[C@H]1CC(=O)[C@H](CC(C)C)CN1CC2` [Tetrabenazine], the bioluminescence amounted to 0.657.

As for `CN[C@@H]1C[C@H]2O[C@@](C)([C@@H]1OC)n1c3ccccc3c3c4c(c5c6ccccc6n2c5c31)C(=O)NC4` [Staurosporine], the bioluminescence came out at 0.0178.

Take `O=C(O)CCCc1ccc(N(CCCl)CCCl)cc1` [Chloroambucil]: the bioluminescence was determined as 1.03.

`CN(C)C(=O)Oc1ccc[n+](C)c1.[Br-]` [Mestinon]: the bioluminescence turned out to be 0.942.
